Screening results from PubChem.
Rows were chosen to be rich in hits. Some 8.8% of all compounds tested hit in one or more screens of this group.
KB-V1 MDR tox: qHTS assay for MDR1-selective chemotherapeutics: Primary screen using the drug-selected MDR subline cells KB-V1; KB-V1 MDR cells viability, CellTiter-Glo, 72 h; Potency, µM (highest dose often 46.1 µM), actives largely listed as cytotoxic; 400,000 tested, 3.4% active; note: nearly all actives have a fitted effect of over 60% in size
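Cytotoxicity via CellTiter-Glo luminescence after 72 h compound exposure at 37 degrees C. Cells: drug-selected KB-V1 line, DMEM phenol-red free plus 10% FBS. Compounds tested at multiple concentrations; normalized data fitted to concentration-effect curves.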
HT1080-NT tox: qHTS for induction of synthetic lethality in tumor cells producing 2HG: qHTS for the HT-1080-NT fibrosarcoma cell line. HT-1080-NT fibrosarcoma viability, CellTiter-Glo ATP luminescence, 48 h. Potency, µM (series often up to 46.1 µM), actives largely listed as cytotoxic. 360,000 tested, 1.6% active. AID 686970, 2013;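 note: NT is the 2HG producing partner of a matched IDH1 knockdown line; nearly all actives have a fitted effect of over 55% in size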
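Viability by CellTiter-Glo luminescence after 48 h compound exposure at 37C of HT-1080-NT cells (750/well, RPMI, 5% FBS). % activity scaled between DMSO wells and medium-only wells, then curve-fitted and categorized by curve class.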
KB-3-1 cytotox: qHTS assay for MDR1-selective chemotherapeutics: Primary screen using the parental adenocarcinoma cell KB-3-1. 400,000 tested, 1.4% active. Potency, µM (titrated, usually from 46.1 µM), most hits filed as cytotoxic. KB-3-1 viability, CellTiter-Glo ATP luminescence, 72 h; note: nearly all actives have a fitted effect of over 60% in size
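Parental KB-3-1 adenocarcinoma cells in phenol-red-free DMEM with 10% FBS were pin-treated with compounds at several concentrations, incubated 72 h at 37 °C, and viability read by CellTiter-Glo luminescence; concentration-effect curves were fitted after normalization.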
HT1080 IDH1KD tx: qHTS for induction of synthetic lethality in tumor cells producing 2HG: qHTS for the HT-1080-IDH1KD cell line; HT-1080 IDH1 knockdown viability, ATP luminescence, 48 h; Potency, µM (doses to about 46.1 µM), actives largely listed as cytotoxic; 360,000 tested, 2% active; AID 686971, 2013
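Assay cells: HT-1080 with IDH1 knockdown, 750 per well, RPMI/5% FBS. Exposure: 48 h at 37 °C following 2 h pre-incubation. Read: CellTiter-Glo luminescence; fitted concentration-response, curve class assigned.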
IL-1B inflam inh: qHTS for Inhibitors of Inflammasome Signaling: IL-1-beta AlphaLISA Primary Screen. THP-1 LPS/ATP IL-1B secretion, AlphaLISA, 16 h; stronger effect = lower value. activity change, % at 57.5 µM. 360,000 tested, 4.7% active. AID 743279, 2014; in the data active = activity change below about -50%; inconclusive = mostly about -30% to -49%
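Secreted IL-1B measured by AlphaLISA bead assay after 16 h compound exposure of THP-1 cells; compounds (final up to 57.5 uM) added 1 h before LPS (250 ng/mL) and ATP (1.25 mM) stimulation; lower signal means less secretion.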
Of the large screens only hits and unclear results are named; the others gave an inactive call; ! = not active in a repeat. Unless noted, calls come from the whole dose curve; as a rule, active = well fitted curve in the direction sought with a large enough effect; inconclusive = small, poorly fitted or top-dose-only effect, or another doubt; inactive = no such curve, though single readings can be large; an effect the other way counts as inactive or inconclusive.

COc1cc(-c2noc(C)c2C#Cc2ccccn2)cc(OC)c1OC	KB-V1 MDR tox 1.3µM!, HT1080-NT tox 1.6µM, KB-3-1 cytotox 0.58µM!, HT1080 IDH1KD tx 2.1µM
COc1ccc(NCc2cc3ccccc3[nH]c2=O)cc1	none
COc1cc(NC(C)CCCN)c2ncccc2c1 (stereo not given)	HT1080-NT tox 16µM, HT1080 IDH1KD tx inconclusive
COc1ccc(C(Nc2ccccn2)c2c(NC(=O)c3ccco3)sc(C)c2C)cc1 (stereo not given)	IL-1B inflam inh inconclusive
O=C(CCN=C1NS(=O)(=O)c2ccccc21)OCc1cccc(Cl)c1	none
CCCCn1c(SCC(=O)Nc2cc(C(F)(F)F)cc(C(F)(F)F)c2)nnc1C(CC)N(C)C (stereo not given)	KB-V1 MDR tox 15µM
Cc1cccc(-c2nc3cc(NC(=O)COc4ccccc4F)ccc3o2)c1	none (no result: HT1080-NT tox, HT1080 IDH1KD tx, IL-1B inflam inh)
COc1ccc(OCCCc2c(C)n[nH]c2C)cc1	HT1080 IDH1KD tx inconclusive
COCCCNC(=O)CCCn1c(SCC(=O)c2ccc(F)cc2)nc2c(sc3ccccc32)c1=O	none (no result: HT1080-NT tox, HT1080 IDH1KD tx, IL-1B inflam inh)
CCOc1cc(N2CCOCC2)c(OCC)cc1NC(=O)COC(=O)CCOc1cc(C)ccc1C	IL-1B inflam inh -86
N#C/C(=C\c1ccc(N2CCOCC2)o1)c1nc2ccccc2[nH]1	HT1080-NT tox inconclusive, HT1080 IDH1KD tx inconclusive
CC(C)c1nc(SCC(=O)c2ccc(F)cc2)c2ccccc2n1	IL-1B inflam inh -57
CCc1nc(N2CCN(C(=O)CCl)CC2)c2c3c(sc2n1)CC(C)CC3 (stereo not given)	KB-V1 MDR tox inconclusive, HT1080-NT tox 20.6µM, KB-3-1 cytotox inconclusive, HT1080 IDH1KD tx 20.6µM, IL-1B inflam inh -96.2
CCOC(=O)C(Sc1nnc2c3ccccc3n(CC)c2n1)C(=O)OCC	KB-V1 MDR tox 13µM, KB-3-1 cytotox inconclusive
COc1ccc(-c2cn3cc(Br)cnc3n2)cc1	KB-V1 MDR tox 10µM, KB-3-1 cytotox 13µM
COc1ccccc1NC(=S)N(CCc1ccc(OC)c(OC)c1)Cc1ccccn1	KB-V1 MDR tox inconclusive
Cc1cn(-c2cc(NC(=O)c3ccc(C)c(NC(=O)c4cccc(-c5cn[nH]c(=O)c5)c4)c3)cc(C(F)(F)F)c2)cn1	IL-1B inflam inh -94
CC(C)CC(COCc1cccc(C(F)(F)F)c1)N1CCN(C(=O)c2cccc(C(F)(F)F)c2)CCC1=O (stereo not given)	KB-V1 MDR tox inconclusive, IL-1B inflam inh -67
COc1cccc(N2CCN(Cc3nc4scc(-c5ccccc5)c4c(=O)[nH]3)CC2)c1	KB-V1 MDR tox 9.2µM, HT1080-NT tox 13µM, KB-3-1 cytotox inconclusive, HT1080 IDH1KD tx 12µM
CCOc1ccccc1OCCCCCc1c(C)n[nH]c1C	KB-V1 MDR tox 2.91µM, HT1080-NT tox inconclusive, KB-3-1 cytotox 20.6µM, HT1080 IDH1KD tx inconclusive, IL-1B inflam inh inconclusive
CN1c2ccccc2Sc2cc(N)ccc21	HT1080-NT tox inconclusive, KB-3-1 cytotox inconclusive
Nc1ncnc2c1nc(Sc1ccc(Cl)cc1)n2[C@H]1OC2COP(=O)(O)O[C@H]2[C@@H]1O (stereo not given in full)	none (no result: KB-V1 MDR tox, KB-3-1 cytotox, IL-1B inflam inh)
COc1ccc(CCNC(=O)c2cnc3sc(N4CCOCC4)nn3c2=O)cc1	none (no result: HT1080-NT tox, HT1080 IDH1KD tx, IL-1B inflam inh)
COc1cc(OC)c(N(C)C(=O)Cn2ncc3c(=O)oc4ccccc4c32)cc1Cl	none (no result: HT1080-NT tox, HT1080 IDH1KD tx, IL-1B inflam inh)
CC(=O)Nc1ccc(NC(=O)C(C)Oc2ccc(Cl)cc2Cl)cc1 (stereo not given)	none
COCCN(C(=O)CCCC(=O)Nc1ccccn1)C(C(=O)NC1CCCCC1)c1ccc(C)cc1 (stereo not given)	none
COc1ccc(/C=C(\NC(=O)c2ccco2)C(=O)NC(Cc2ccccc2)C(=O)O)cc1 (stereo not given)	KB-V1 MDR tox inconclusive
CCOc1cc(C)nc(N2CCC(C(=O)NCC3CCCO3)CC2)n1 (stereo not given)	none
S=c1[nH]nc(-c2ccco2)n1/N=C/C(Cl)=C/c1ccccc1	HT1080-NT tox inconclusive, HT1080 IDH1KD tx inconclusive, IL-1B inflam inh inconclusive
CCc1c(-c2ccccc2)ncn1Cc1cccc(-c2ccccc2)c1	KB-V1 MDR tox inconclusive, HT1080-NT tox inconclusive, KB-3-1 cytotox inconclusive, HT1080 IDH1KD tx inconclusive
O=C1NC2c3c(Cl)sc(Cl)c3C(=O)C2O1 (stereo not given)	KB-V1 MDR tox inconclusive, HT1080-NT tox inconclusive, HT1080 IDH1KD tx inconclusive, IL-1B inflam inh -103
Cc1cc(C)nc(/N=C(\N)Nc2ccccc2-c2ccccc2)n1	KB-V1 MDR tox inconclusive, HT1080-NT tox inconclusive, KB-3-1 cytotox inconclusive, HT1080 IDH1KD tx inconclusive, IL-1B inflam inh -98.0
COC(=O)Cc1[nH]n(-c2nc3ccccc3s2)c(=O)c1C(C)=Nc1ccc(C)cc1	KB-V1 MDR tox inconclusive
COc1ccccc1OCCCN1CCC(C(O)(c2ccccc2)c2ccccc2)CC1	KB-V1 MDR tox inconclusive, HT1080-NT tox 21µM, HT1080 IDH1KD tx 16µM, IL-1B inflam inh -54
COc1cccc(Cn2c(NCc3ccco3)nc3c2c(=O)n(C)c(=O)n3C)c1	KB-V1 MDR tox inconclusive, KB-3-1 cytotox inconclusive
CC1(C(=O)Nc2ccc3c(c2)OCCO3)CN(S(C)(=O)=O)CC(=O)N1CCc1ccccc1F (stereo not given)	none
COc1ccc(/C=C/c2nccc3c2[nH]c2ccccc23)cc1	none (no result: HT1080-NT tox, HT1080 IDH1KD tx, IL-1B inflam inh)
O=C(CNC1CCCCC1)NN=C(c1ccccc1)c1ccccc1	KB-V1 MDR tox inconclusive, IL-1B inflam inh -64
COc1ccc(CC(=O)Nc2nc(-c3ccc(F)c(F)c3)cs2)cc1	KB-V1 MDR tox inconclusive, HT1080-NT tox 18.4µM, KB-3-1 cytotox inconclusive, HT1080 IDH1KD tx inconclusive, IL-1B inflam inh -84.8
O=C(NC1CC1)C1CCCN1S(=O)(=O)c1ccc2ccccc2c1 (stereo not given)	KB-V1 MDR tox inconclusive, KB-3-1 cytotox 16µM
Clc1ccc(-c2nnc(NCc3ccccc3)c3ccccc23)cc1	KB-V1 MDR tox inconclusive, HT1080-NT tox inconclusive, KB-3-1 cytotox inconclusive, HT1080 IDH1KD tx inconclusive, IL-1B inflam inh -93.6
Cc1c(-c2ccccc2)oc2c(C(=O)N3CCN(c4ccccc4F)CC3)cccc2c1=O	KB-V1 MDR tox 4.61µM, KB-3-1 cytotox inconclusive
Cc1cc2oc(=O)cc(CN(C)Cc3cccc(F)c3)c2cc1C	none
CCC1=Nc2cc(C(=O)NCCN3CCCC3)ccc2Sc2ccccc21	none
O=C(COc1ccc(F)cc1Br)Nc1ccccc1N1CCOCC1	KB-V1 MDR tox 8.2µM
COC(=O)c1cccn(CC(=O)c2ccc(Cl)cc2)c1=O	none
CCCCN(C(=O)CCC(=O)Nc1cc(C)on1)C(C(=O)NC1CCCC1)c1ccccc1C (stereo not given)	KB-V1 MDR tox inconclusive
COCCCNc1c2c3c(cccc3[nH]c1=O)C(=O)c1ccccc1-2	KB-V1 MDR tox 2.06µM, HT1080-NT tox inconclusive, KB-3-1 cytotox 5.8µM, HT1080 IDH1KD tx inconclusive
Cc1cccc(NC(=O)C2(c3cccs3)CCOCC2)n1	KB-V1 MDR tox 16.4µM
CCNC(=S)N(Cc1cc2cccc(C)c2[nH]c1=O)C1CCCC1	KB-V1 MDR tox 18µM, KB-3-1 cytotox inconclusive
CCC(C)c1ccc(OCC(=O)Nc2cccc3ccc(C)nc23)cc1 (stereo not given)	none (no result: HT1080-NT tox, HT1080 IDH1KD tx, IL-1B inflam inh)
Cc1cnc(NC(=O)CSc2ncc(-c3ccccc3)n2Cc2ccco2)s1	KB-V1 MDR tox 21µM, HT1080-NT tox inconclusive, HT1080 IDH1KD tx inconclusive
